Data taken from PubChem BioAssay.

assay: inhibitors of PAF-induced NFkB signaling in CF airway cells, dose response, cell-based, uHTS hits, panel, cytotoxicity readout (AID 624344); details: CF bronchial epithelial cells, PAF-induced NFkB reporter inhibition, with PAF, run 1; at 79 µM (top of the series) unless noted

Compound | inhibition [%]
C=CCN1c2ccccc2Sc2cnccc21 | 105
COc1ccc(CN2C[C@H]3CCCN3c3cc(Br)ccc3S2(=O)=O)cc1 | 74.6
O=C(N/N=C/c1ccccc1Cl)c1[nH]c2ccc(Br)cc2c1-c1ccccc1 | 105
CCn1c(=O)c2c(cnn2C)c2ccccc21 | 117
N#CC(C#N)c1ccnc2ccccc12 | 110
COc1ccc(C2=Nn3c(nnc3-c3ccccc3OC)SC2)cc1OC1CCOC1 (stereo not drawn) | 92.2
CCOc1cccc(-c2nnc3sc(C4CCCCC4)nn23)c1 | 102
Nc1ncnc2c1c(-c1ccc(Oc3ccccc3)cc1)cn2C1CCCC1 | 114
O=C(CCS(=O)(=O)c1ccccc1)N(CCCN1CCOCC1)c1nc2c(F)cccc2s1 | 97.5
CC(=O)c1c(C)n(-c2ccccc2)c2ccc(O)cc12 | 90.8
c1csc(CNc2ncnc3ccc(-c4ccoc4)cc23)c1 | 105
Cc1ccc(S(=O)(=O)N2[C@@H](c3ccc(C(C)(C)C)cc3)C(C(=O)O)=CC[C@H]2c2ccc(C(C)C)cc2)cc1 | 65
COc1cc(CN(C)c2ccc(S(=O)(=O)N3CCCC3)cn2)ccc1OC(F)F | 82.4
Cc1ccccc1C(=O)N1CCN(c2ccc(NC(=O)CSc3ccc(Cl)cc3)cc2)CC1 | 77.6
Cc1c(C(=O)OCC(C)C)[nH]c2c1C(=O)CC(c1ccco1)C2 (stereo not drawn) | 97.4
O=C(c1ccc(O)c(Br)c1)c1cc(Br)ccc1O | 105
O=c1c(O)c(-c2ccccc2)oc2cc(O)cc(O)c12 | 103
CC1(Cc2ccc(F)cc2)C(=O)Nc2ccc(-c3cccnc3)cc21 (stereo not drawn) | 98.2
